Test results as given in PubChem BioAssay (NCATS).
Values without a mark were called inactive. Results filed as inconclusive are left out. A call without a number means that no potency is given here. Activity calls are given as the source filed them. Unless noted, calls follow the shape of the dose curve; as a rule, active = well fitted curve in the direction sought with a large enough effect; inconclusive = small, poorly fitted or top-dose-only effect, or another doubt; inactive = no such curve, though single readings can be large; an effect the other way counts as inactive or inconclusive.

Columns and labels:
[1] = target: Glucocorticoid receptor (Homo sapiens) (UniProt P04150); assay: GR-EFC Redistribution (AID 451; calls by dose curve; also: potency is read from the fitted curve at half-maximal effect); details: CHO-K1 GR-EFC translocation, beta-gal luminescence, 2 h
Glucocorticoid receptor (Homo sapiens), sequence (P04150 whole entry, looked up, the tested form may be a part): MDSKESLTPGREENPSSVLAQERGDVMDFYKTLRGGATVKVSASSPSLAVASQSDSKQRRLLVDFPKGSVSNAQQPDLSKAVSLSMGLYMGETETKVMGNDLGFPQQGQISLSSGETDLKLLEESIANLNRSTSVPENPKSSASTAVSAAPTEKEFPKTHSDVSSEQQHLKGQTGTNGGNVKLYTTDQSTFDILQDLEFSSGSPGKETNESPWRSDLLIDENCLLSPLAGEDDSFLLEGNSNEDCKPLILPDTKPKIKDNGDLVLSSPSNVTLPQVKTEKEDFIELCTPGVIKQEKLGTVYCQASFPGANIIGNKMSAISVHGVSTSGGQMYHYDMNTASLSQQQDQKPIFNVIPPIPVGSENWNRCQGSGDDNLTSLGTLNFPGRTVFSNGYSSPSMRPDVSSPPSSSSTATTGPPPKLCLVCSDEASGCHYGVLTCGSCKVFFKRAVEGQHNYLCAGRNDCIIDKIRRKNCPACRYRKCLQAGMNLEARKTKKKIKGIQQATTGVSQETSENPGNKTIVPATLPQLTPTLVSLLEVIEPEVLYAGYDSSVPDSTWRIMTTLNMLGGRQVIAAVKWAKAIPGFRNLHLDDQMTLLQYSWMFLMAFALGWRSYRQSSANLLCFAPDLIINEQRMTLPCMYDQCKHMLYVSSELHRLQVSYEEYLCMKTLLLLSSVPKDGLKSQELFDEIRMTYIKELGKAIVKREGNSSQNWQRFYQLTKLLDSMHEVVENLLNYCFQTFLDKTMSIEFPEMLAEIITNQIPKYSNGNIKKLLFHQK
In short: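 CHO-K1 cells expressing nuclear EA and GR-ED fragments of b-gal; compounds titrated up to 46 uM final, 2 h at 37 C. GR nuclear translocation read as complemented b-gal luminescence after 1 h RT detection.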

[2] = target: Mitogen-activated protein kinase 10 (Mus musculus) (UniProt Q61831); assay: JNK3 AlphaScreen Assay (AID 530; active = well fitted curve in either direction with a large enough effect, not every such curve was filed as active;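 also: kinase came from lysate of stimulated human HepG2 cells; signal reports phosphorylation of biotinylated GST-cJun 1-79 at Ser73 with 10 µM ATP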); details: JNK3 lysate, c-Jun phosphorylation; series mostly up to 57.1 µM
In short: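 HepG2 lysate (IL-1b/TNFa pre-activated) + biotin-GST-cJun 1-79 + anti-pSer73 cJun; cpd titration, 15 min RT; ATP 10 uM start; Tris pH 7.6, MgCl2, DTT, vanadate; beads in EDTA buffer; AlphaScreen.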

[3] = target: DNA dC->dU-editing enzyme APOBEC-3G (Homo sapiens) (UniProt Q9HC16); assay: qHTS for inhibitors of Vif-A3G interactions: Validation (AID 588379); details: Vif-A3G protein interaction assay; series mostly up to 46.1 µM
DNA dC->dU-editing enzyme APOBEC-3G (Homo sapiens), sequence (Q9HC16 whole entry, looked up): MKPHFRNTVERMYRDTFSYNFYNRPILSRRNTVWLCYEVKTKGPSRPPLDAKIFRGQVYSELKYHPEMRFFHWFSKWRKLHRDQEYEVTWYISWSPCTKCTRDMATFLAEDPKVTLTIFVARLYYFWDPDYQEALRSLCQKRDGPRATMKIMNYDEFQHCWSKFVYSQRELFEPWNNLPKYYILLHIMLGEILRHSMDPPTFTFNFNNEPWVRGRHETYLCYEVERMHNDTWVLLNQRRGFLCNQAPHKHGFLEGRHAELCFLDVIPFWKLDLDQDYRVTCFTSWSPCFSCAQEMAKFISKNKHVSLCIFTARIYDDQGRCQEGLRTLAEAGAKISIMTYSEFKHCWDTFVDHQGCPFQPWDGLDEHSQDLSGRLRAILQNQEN
In short: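 Yellow fluorescence (Ex 488, Em 500-530) of Vif-coexpressing HeLa A3G-eYFP cells, scanned by Acumen cytometer, reports blocked A3G degradation. Cells plated at 700/well overnight at 37 deg C before compound addition, then a further overnight compound incubation at 37 deg C.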

[4] = system: Zika virus NS2B-NS3 protease; assay: Primary screen GU AMC qHTS for Zika virus inhibitors (AID 1347154); details: Zika NS2B-NS3 unlinked protease, AMC fluorogenic substrate; series mostly up to 54.1 µM; also: nearly all actives have a fitted effect of over 70% in size
In short: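 Unlinked Zika NS2B hydrophilic domain–NS3 protease complex at 25 nM in 10 mM Tris-HCl pH 8.0, 0.01% Tween 20, with an AMC peptide substrate. Fluorescence change (340/450 nm) over 15 min at room temperature, normalized to controls, fitted to 4-parameter Hill.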

[5] = Primary qHTS for small molecule stabilizers of the endoplasmic reticulum resident proteome: Secreted ER Calcium Modulated Protein (SERCaMP) assay (AID 1508630); details: SH-SY5Y GLuc-SERCaMP (Gaussia luciferase released on ER calcium loss) secretion, thapsigargin, luminescence; series mostly up to 38.4 µM
In short: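 The SH-SY5Y reporter protocol was run at 3 concentrations up to 38.3 uM (primary) or 11 concentrations (follow-up): 16 h compound, 100 nM thapsigargin for 4 h, then extracellular luciferase luminescence.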

[6] = target: Cytochrome P450 1A2 (Homo sapiens) (UniProt P05177); assay: p450-cyp1a2 (AID 410; calls by dose curve; also: potency is read from the fitted curve at half-maximal effect); details: recombinant CYP1A2, luciferin-ME demethylation, luminescence; series mostly up to 57 µM
In short: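 20nM CYP1A2, 100uM Luciferin-ME (=Km), 100mM KPO4; cpd 10 min RT; +NADPH regen, 60 min RT; stop/detect 20 min; luminescence. Normalized to furafylline 57 uM = full inhibition.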

[7] = target: Guanine nucleotide-binding protein G(i) subunit alpha-1 (Homo sapiens) (UniProt P63096); assay: qHTS Assay for Inhibitors of RGS12 GoLoco Motif Activity (Green Fluorophore) (AID 879); details: Galphai1/FITC-RGS12 GoLoco peptide, fluorescence polarization; series mostly up to 57.1 µM;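 also: negative values mean loss of peptide binding seen as reduced polarization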
Guanine nucleotide-binding protein G(i) subunit alpha-1 (Homo sapiens), sequence (P63096 whole entry, looked up): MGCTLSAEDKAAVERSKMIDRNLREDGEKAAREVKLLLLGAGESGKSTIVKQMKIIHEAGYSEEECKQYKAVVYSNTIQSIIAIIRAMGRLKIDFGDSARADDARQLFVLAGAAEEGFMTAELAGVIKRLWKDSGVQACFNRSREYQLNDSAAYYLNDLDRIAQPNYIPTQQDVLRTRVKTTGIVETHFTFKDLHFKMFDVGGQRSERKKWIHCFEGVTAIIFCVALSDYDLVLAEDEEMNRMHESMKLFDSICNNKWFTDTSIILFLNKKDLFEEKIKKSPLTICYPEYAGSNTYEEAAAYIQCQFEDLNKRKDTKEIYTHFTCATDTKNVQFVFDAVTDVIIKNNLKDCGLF
In short: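 A drop in FITC polarization marked displacement of the FITC-tagged RGS12 GoLoco peptide (10 nM) from Gαi1 (50 nM). Compounds were incubated 10 min at room temperature in Tris pH 7.5 buffer containing 150 mM NaCl, 0.1 mM GDP and 0.05% NP40; unlabeled peptide titration served as control.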

[8] = target: Cytochrome P450 3A4 (Homo sapiens) (UniProt P08684); assay: qHTS Assay for Activators of Cytochrome P450 3A4 (AID 885); details: recombinant CYP3A4, Luciferin-PPXE luminescence, 60 min; series mostly up to 57.1 µM; also: nearly all actives have a fitted effect of over 65% in size
Cytochrome P450 3A4 (Homo sapiens), sequence (P08684 whole entry, looked up): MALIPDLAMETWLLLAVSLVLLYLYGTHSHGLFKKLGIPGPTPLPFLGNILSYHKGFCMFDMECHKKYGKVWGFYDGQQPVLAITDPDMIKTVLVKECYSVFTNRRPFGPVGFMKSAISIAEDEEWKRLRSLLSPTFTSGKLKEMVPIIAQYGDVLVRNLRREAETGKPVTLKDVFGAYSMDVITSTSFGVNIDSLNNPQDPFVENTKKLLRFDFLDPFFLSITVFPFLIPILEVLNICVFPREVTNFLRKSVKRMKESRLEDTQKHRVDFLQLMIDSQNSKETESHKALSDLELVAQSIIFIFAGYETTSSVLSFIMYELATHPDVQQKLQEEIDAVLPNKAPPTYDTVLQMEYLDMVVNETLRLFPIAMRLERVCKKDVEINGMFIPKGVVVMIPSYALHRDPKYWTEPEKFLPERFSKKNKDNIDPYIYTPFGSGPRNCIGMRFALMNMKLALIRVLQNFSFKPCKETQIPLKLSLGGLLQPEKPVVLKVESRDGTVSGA
In short: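 Using 20nM recombinant human CYP3A4 in potassium phosphate (200mM), substrate Luciferin-PPXE at 25uM, luminescent luciferin detection followed a 60-min RT NADPH reaction; data scaled to 57 uM ketoconazole.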

[9] = qHTS Assay for Identification of Small Molecule Antagonists for NFkB Signaling Pathway (AID 895; active = well fitted inhibition curve with a large enough effect in the signal ratio, with a control signal flat, not every such curve was filed as active; the % refers to the signal ratio); details: NFkB beta-lactamase reporter cells, FRET ratio 460/530, stimulated with 10 pM TNF alpha; series mostly up to 38.3 µM
In short: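 ME-180 NFkB-bla cells (beta-lactamase under NFkB response element), plated overnight, treated with compound then 10 pM TNF alpha (about EC50) for 5 hrs at 37 C. LiveBLAzer FRET read at 460/530 nm emission, 405 nm excitation.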

[10] = target: Muscarinic acetylcholine receptor M1 (Rattus norvegicus) (UniProt P08482); assay: qHTS Assay for Antagonists of Acetylcholine Muscarinic M1 Receptor: Kinetic Measurement of Intracellular Calcium Response (AID 943); details: M1-expressing cells, kinetic intracellular calcium fluorescence; series mostly up to 35.3 µM;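 also: Fluo-4 calcium signal as peak divided by basal fluorescence over 4 min; nearly all actives have a fitted effect of over 75% in size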
Muscarinic acetylcholine receptor M1 (Rattus norvegicus), sequence (P08482 whole entry, looked up): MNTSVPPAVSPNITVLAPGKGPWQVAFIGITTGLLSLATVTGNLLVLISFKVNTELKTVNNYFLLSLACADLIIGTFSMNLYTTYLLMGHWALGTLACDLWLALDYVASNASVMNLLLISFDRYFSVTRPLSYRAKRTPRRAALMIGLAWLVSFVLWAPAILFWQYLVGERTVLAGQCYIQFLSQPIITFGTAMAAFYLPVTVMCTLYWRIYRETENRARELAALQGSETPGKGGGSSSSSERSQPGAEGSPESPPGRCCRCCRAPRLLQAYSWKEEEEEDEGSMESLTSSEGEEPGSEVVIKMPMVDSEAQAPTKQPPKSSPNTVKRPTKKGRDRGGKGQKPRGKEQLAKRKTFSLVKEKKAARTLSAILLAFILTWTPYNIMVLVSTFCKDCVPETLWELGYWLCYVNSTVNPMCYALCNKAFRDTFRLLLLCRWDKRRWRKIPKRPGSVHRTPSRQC
In short: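 Read-out: peak over basal Fluo-4 fluorescence, kinetic at 1 Hz for 4 min after EC80 carbachol (100 nM final). Rat M1-CHO cells, dye loaded 1 h at 37C, compound added 10 min before agonist.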

[11] = target: Pyruvate kinase PKM (Homo sapiens) (UniProt P14618); assay: qHTS Assay for Activators of Human Muscle Pyruvate Kinase (AID 954; active = well fitted curve in the direction sought with a large enough effect, not every such curve was filed as active); details: purified human muscle pyruvate kinase, luciferase-coupled luminescence, 1 h; series mostly up to 57.5 µM
Pyruvate kinase PKM (Homo sapiens), sequence (P14618 whole entry, looked up): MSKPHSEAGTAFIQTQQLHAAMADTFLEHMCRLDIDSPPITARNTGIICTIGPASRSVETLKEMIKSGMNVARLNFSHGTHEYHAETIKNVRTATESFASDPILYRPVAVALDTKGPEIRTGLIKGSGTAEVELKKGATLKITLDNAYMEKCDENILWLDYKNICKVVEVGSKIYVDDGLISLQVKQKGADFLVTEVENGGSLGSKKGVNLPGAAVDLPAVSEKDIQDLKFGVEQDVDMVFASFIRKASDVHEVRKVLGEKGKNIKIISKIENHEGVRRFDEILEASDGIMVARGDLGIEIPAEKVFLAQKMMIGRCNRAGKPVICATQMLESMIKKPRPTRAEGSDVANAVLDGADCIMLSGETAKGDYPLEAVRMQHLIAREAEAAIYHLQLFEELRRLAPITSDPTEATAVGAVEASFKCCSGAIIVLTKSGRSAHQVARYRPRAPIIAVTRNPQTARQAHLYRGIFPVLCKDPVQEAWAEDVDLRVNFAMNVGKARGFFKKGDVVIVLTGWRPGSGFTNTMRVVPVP
In short: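 Screening used highly purified human pyruvate kinase M2 under submaximal activity, with PEP at its Km and ADP below Km. After an hour at room temperature, ATP was read by luciferase luminescence.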

[12] = target: Pyruvate kinase PKM (Homo sapiens) (UniProt P14618); assay: qHTS Assay for Inhibitors of Human Muscle Pyruvate Kinase (AID 958); details: purified human PKM enzyme activity
In short: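 Purified human PKM2 (0.1 nM) with 0.5 mM PEP (Km) and 0.1 mM ADP in 50 mM imidazole pH 7.2, KCl, MgCl2, 1 h at room temperature; ATP formed read by coupled luciferase luminescence. Normalized to no-enzyme/110 uM thiadiazolimine inhibition; 0.3 nM enzyme column for activation.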

[13] = target: Pyruvate kinase (Leishmania mexicana) (UniProt Q27686); assay: qHTS Validation Assay for Activators of Leishmania Mexicana Pyruvate Kinase (AID 959); details: purified L. mexicana pyruvate kinase, enzyme activity; series mostly up to 57.5 µM
In short: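 Pyruvate kinase activity of E451W LmPYK (0.2 nM) was followed as ATP output after 1 h at room temperature with 0.5 mM PEP and 0.1 mM ADP, detected by PKLight luminescence.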

[14] = target: alpha-glucosidase (Oryza sativa, rice) (UniProt Q653V4); assay: Counterscreen for Glucocerebrosidase Inhibitors: qHTS Assay for Rice alpha-Glucosidase at pH 5.0 (AID 997); details: rice alpha-glucosidase enzyme activity; series mostly up to 76.9 µM
In short: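 Endpoint fluorogenic assay at pH 5.0: compounds (0.7 nM to 77 uM) titrated against 4 nM rice enzyme and 400 uM 4-MU-alpha-glucoside for 20 min at room temperature; NaOH/glycine stop, read ex 365/em 440 nm, Hill-fitted AC50.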

[15] = target: Ubiquitin carboxyl-terminal hydrolase 1 (Homo sapiens) (UniProt O94782); assay: Inhibitors of USP1/UAF1: Pilot qHTS (AID 504865); details: purified USP1/UAF1, Ub-rhodamine cleavage fluorescence; series mostly up to 114 µM;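 also: rhodamine fluorescence freed from ubiquitin-rhodamine substrate followed over time; top concentration of the series differs between compounds; nearly all actives have a fitted effect of over 35% in size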
Ubiquitin carboxyl-terminal hydrolase 1 (Homo sapiens), sequence (O94782 whole entry, looked up): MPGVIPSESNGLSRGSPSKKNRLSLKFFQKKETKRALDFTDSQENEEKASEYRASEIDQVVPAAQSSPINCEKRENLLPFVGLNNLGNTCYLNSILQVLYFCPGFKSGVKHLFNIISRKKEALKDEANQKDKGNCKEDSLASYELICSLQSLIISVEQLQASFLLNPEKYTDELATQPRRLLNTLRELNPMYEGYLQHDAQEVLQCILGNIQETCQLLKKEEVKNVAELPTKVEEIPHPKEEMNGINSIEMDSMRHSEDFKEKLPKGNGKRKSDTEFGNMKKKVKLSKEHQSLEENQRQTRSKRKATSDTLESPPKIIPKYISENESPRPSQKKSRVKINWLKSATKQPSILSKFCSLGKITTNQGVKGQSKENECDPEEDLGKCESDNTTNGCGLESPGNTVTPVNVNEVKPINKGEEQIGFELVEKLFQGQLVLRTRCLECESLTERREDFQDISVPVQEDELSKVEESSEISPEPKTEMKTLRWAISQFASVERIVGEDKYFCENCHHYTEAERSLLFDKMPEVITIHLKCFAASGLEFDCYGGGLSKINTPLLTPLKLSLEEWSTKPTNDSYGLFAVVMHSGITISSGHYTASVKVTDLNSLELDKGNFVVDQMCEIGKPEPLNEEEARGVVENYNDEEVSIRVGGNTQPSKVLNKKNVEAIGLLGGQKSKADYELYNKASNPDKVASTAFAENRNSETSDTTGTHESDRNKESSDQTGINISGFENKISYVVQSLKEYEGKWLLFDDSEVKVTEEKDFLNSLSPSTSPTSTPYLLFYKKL
In short: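 1nM USP1/UAF1 + cpd, 15 min RT; start w/ Ub-Rho 150nM final; kinetic FL 480/540 nm, 6 reads q60 s. Buffer 50mM HEPES pH 7.8, 0.5mM EDTA, 1mM TCEP, 0.01% Tween-20, 0.1 mg/ml BSA.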

[16] = target: Glucocorticoid receptor (Homo sapiens) (UniProt P04150); assay: GR-GFP Redistribution (AID 450;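 active = compounds whose dose series gives a full or clear partial fitted curve of increased nuclear translocation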; also: potency is read from the fitted curve at half-maximal effect); details: U2OS GR-GFP nuclear translocation, laser cytometry, 2 h
[17] = target: 3',5'-cyclic-AMP phosphodiesterase 4B (Homo sapiens) (UniProt Q07343); assay: qHTS Assay for Inhibitors of PDE-IV (AID 607; active = well fitted activation curve with a large enough effect in the main read-out, with a control signal flat, not every such curve was filed as active); details: HEK293 ACTOne CNG channel cells, membrane potential fluorescence; series mostly up to 22.9 µM
3',5'-cyclic-AMP phosphodiesterase 4B (Homo sapiens), sequence (Q07343 whole entry, looked up): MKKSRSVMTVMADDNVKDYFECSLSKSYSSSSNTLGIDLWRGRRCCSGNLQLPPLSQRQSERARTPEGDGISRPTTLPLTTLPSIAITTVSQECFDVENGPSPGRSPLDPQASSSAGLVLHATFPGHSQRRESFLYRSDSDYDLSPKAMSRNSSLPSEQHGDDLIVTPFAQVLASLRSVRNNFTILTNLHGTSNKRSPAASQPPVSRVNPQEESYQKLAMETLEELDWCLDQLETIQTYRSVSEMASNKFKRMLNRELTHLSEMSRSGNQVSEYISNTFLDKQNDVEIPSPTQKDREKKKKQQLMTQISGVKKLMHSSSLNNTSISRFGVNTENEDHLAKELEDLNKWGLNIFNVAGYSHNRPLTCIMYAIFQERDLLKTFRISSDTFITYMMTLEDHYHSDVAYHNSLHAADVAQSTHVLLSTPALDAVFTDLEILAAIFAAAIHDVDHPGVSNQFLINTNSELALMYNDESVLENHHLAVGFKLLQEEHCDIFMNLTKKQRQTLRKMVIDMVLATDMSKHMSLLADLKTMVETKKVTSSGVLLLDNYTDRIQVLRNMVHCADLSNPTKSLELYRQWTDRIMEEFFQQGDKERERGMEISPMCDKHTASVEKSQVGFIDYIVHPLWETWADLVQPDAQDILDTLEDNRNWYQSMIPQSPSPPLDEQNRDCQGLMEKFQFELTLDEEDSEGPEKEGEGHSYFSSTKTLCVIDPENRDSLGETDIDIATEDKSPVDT
In short: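 Live HEK293 cells with a modified cyclic nucleotide-gated (CNG) channel report intracellular cAMP via membrane-potential dye fluorescence (ex 535/em 590 nm). Endogenous PDE-IV was targeted. Compounds were tested at up to 22.9 uM final; RO 20-1724 100 uM served as control.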

Structure (SMILES): NCCCCCCNS(=O)(=O)c1ccc2c(Cl)cccc2c1
- Potency [1]: > 46 µM
- Potency [2]: inactive
- Potency [3]: inactive
- Potency [4]: inactive
- Potency [5]: inactive

Structure (SMILES): Fc1cccc(/C=N\N=C/c2cccc(F)c2)c1
- Potency [6]: 0.2 µM (active)
- Potency [1]: > 46 µM
- Potency [2]: inactive
- outcome [7]: inactive
- Potency [8]: inactive
- Potency [9]: inactive
- Potency [10]: inactive
- outcome [11]: inactive
- Potency [12]: 2.51 µM (active)
- Potency [13]: inactive
- outcome [14]: inactive
- Potency [15]: inactive
- Potency [3]: inactive
- Potency [4]: inactive
- Potency [5]: inactive

Structure (SMILES): CC(C)C[C@@H](NC(=O)OCC1c2ccccc2-c2ccccc21)C(=O)O
- Potency [16]: > 46 µM
- Potency [1]: > 46 µM
- Potency [4]: inactive
- Potency [5]: inactive

Structure (SMILES): COc1ccccc1N1CCN(CCn2c(=O)[nH]c3c([nH]c4ccccc43)c2=O)CC1
- Potency [16]: > 46 µM
- Potency [1]: > 46 µM
- Potency [2]: inactive
- Potency [17]: inactive
- Potency [8]: inactive
- Potency [3]: inactive
- Potency [4]: inactive
- Potency [5]: inactive

Structure (SMILES): NC1=NCCCC1
- Potency [16]: > 46 µM
- Potency [1]: > 46 µM
- Potency [2]: inactive
- Potency [17]: inactive
- Potency [15]: inactive
- Potency [3]: inactive
- Potency [4]: inactive
- Potency [5]: inactive
